Several values for one entry are separate records, joined by “and”; a condition that tells them apart may be missing. Identical values can stand only once. Results filed as inconclusive are left out. Some structures have more than one record in an assay (separate samples or runs), and their calls can disagree. Activity calls are given as the source filed them. Unless noted, calls follow the shape of the dose curve; as a rule, active = well fitted curve in the direction sought with a large enough effect in the repeat runs; inconclusive = weak or mixed curves; inactive = no such curve, though single readings can be large; an effect the other way counts as inactive or inconclusive.
Experiments:
[1] = qHTS assay to identify small molecule antagonists of the retinoid-related orphan receptor gamma (ROR-gamma) signaling pathway - cell viability counter screen (AID 1159520); also: nearly all actives have a fitted effect of over 50% in size; also: potency is read from the fitted curve at half-maximal effect; as to activity, negative = cytotoxicity: % is scaled to controls: 0 for no effect and ±100 for the full control effect
In short: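 Tet-on ROR gamma CHO cells (1,000/well) were plated 4 hr, given compounds in DMSO for 2 hr at 37 C, then induced with 1 uM final doxycycline for 16 hr. Viability was read as ATP by CellTiter-Glo luminescence after 30 min.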

[2] = molecular target: Nuclear receptor ROR-gamma (Homo sapiens) (UniProt P51449); assay: qHTS assay to identify small molecule antagonists of the retinoid-related orphan receptor gamma (ROR-gamma) signaling pathway (AID 1159521; also: nearly all actives have a fitted effect of over 50% in size; also: potency is read from the fitted curve at half-maximal effect)
In short: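 CHO Tet-on RORγ, RORE-luc reporter. Cpd 2 h pre-incubation, then dox hyclate 1 uM final, 16 h, 37 C/5% CO2. ONE-Glo luminescence; decrease = antagonist.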

[3] = qHTS assay to identify small molecule agonists of the AP-1 signaling pathway - cell viability counter screen (AID 1159525; calls by dose curve; also: nearly all actives have a fitted effect of over 55% in size; also: potency is read from the fitted curve at half-maximal effect)
In short: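 ME-180 AP-1-bla, 2500 cells/well, Opti-MEM + 0.5% dialyzed FBS; overnight 37 °C; cpd 15-pt titration, 5 h 37 °C; CellTiter-Glo 30 min RT; luminescence read; normalised to TOAB and DMSO controls.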

[4] = qHTS assay to identify small molecule antagonists of the retinoid acid receptor (RAR) signaling pathway - cell viability counter screen (AID 1159551); also: nearly all actives have a fitted effect of over 35% in size; also: potency is read from the fitted curve at half-maximal effect
In short: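 Cytotoxicity counter screen in C3RL4 cells: 6 h compound exposure with 1 uM retinol (final), viability from cellular ATP by luminescence.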

[5] = qHTS assay to identify small molecule antagonists of the retinoic acid receptor (RAR) signaling pathway (AID 1159552; also: nearly all actives have a fitted effect of over 50% in size; also: potency is read from the fitted curve at half-maximal effect)
In short: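 Cells of the C3RL4 line were seeded, incubated overnight, then dosed with compounds in DMSO followed immediately by retinol (1 uM final). Six hours later luciferase detection reagent went in; signal was measured after 30 min at RT.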

[6] = qHTS assay to identify small molecule antagonists of the estrogen related receptor (ERR) signaling pathway from Tox21 library - cell viability counter screen (AID 1224834); also: nearly all actives have a fitted effect of over 30% in size; also: potency is read from the fitted curve at half-maximal effect
In short: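 Cytotoxicity of test substances is gauged in the same ERR cells used for the antagonist screen, after 17.5 h of compound treatment at 37 C, by CellTiter-Fluor fluorescence measured after 30 min.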

[7] = qHTS assay to identify small molecule agonists of the constitutive androstane receptor (CAR) signaling pathway - cell viability counter screen (AID 1224836); also: nearly all actives have a fitted effect of over 45% in size; also: potency is read from the fitted curve at half-maximal effect
In short: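 HepG2-CYP2B6-hCAR, 2500 cells/well, 4 h pre-incubation; cpd 15 conc + PK11195 0.75 uM final; 23 h, 37 C/5% CO2; CellTiter-Fluor, fluorescence.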

[8] = qHTS assay to identify small molecule antagonists of the estrogen related receptor signaling pathway with the pleiotropic PPARgamma coactivator (PGC) cell viability counter screen (AID 1224822;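 also: series mostly up to about 46 µM; viability read after 17.5 h compound exposure; % is scaled to controls: 0 for no effect and ±100 for the full control effect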)
In short: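 Seed PGC/ERR cells (2,000/well); incubate 6 h at 37 C/5% CO2; pin-transfer compounds in DMSO; incubate 17.5 h at 37 C; add CellTiter-Fluor; after 30 min read fluorescence.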

[9] = molecular target: Luciferin 4-monooxygenase (Photinus pyralis) (UniProt P08659); assay: qHTS assay to identify small molecule inhibitors of firefly luciferase (AID 1224835); also: nearly all actives have a fitted effect of over 25% in size; also: potency is read from the fitted curve at half-maximal effect; as to activity change, negative = inhibition: series mostly up to about 120 µM; % is scaled to controls: 0 for no effect and ±100 for the full control effect
In short: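 Quantitative HTS format; KM concentrations of both substrates. Purified P. pyralis FLuc activity quantified from luminescence images.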

[10] = qHTS assay to identify small molecule agonists of the RXR signaling pathway - cell viability counter screen (AID 1159529); also: potency is read from the fitted curve at half-maximal effect; nearly all actives have a fitted effect of over 50% in size
In short: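 HEK 293T RXRa-bla cells, 2% CS-FBS; 5 h settle; cpd 16 h 37 C, 5% CO2; CellTiter-Glo 30 min RT, luminescence. Tetraoctyl ammonium bromide as positive control.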

[11] = qHTS assay to identify small molecule agonists of the retinoic acid receptor (RAR) signaling pathway (AID 1159553); also: potency is read from the fitted curve at half-maximal effect
In short: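 Agonist activity was scored in C3RL4 cells bearing a retinoic acid response element luciferase construct. Cells were treated with compounds for 6 hr at 37 C, and luciferase signal was measured as luminescence.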

[12] = qHTS assay to identify small molecule agonists of the AP-1 signaling pathway (AID 1159526; calls by dose curve; also: % is scaled to controls: 0 for no effect and ±100 for the full control effect)
[13] = molecular target: Retinoic acid receptor RXR-alpha (Homo sapiens) (UniProt P19793); assay: qHTS assay to identify small molecule agonists of the RXR signaling pathway (AID 1159527; calls by dose curve; also: % is scaled to controls: 0 for no effect and ±100 for the full control effect; nearly all actives have a fitted effect of over 35% in size)
In short: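 Read-out: beta-lactamase FRET ratio (405 nm excitation, 460 and 530 nm emission) after 2 hr substrate loading at room temperature. Cells were RXR-alpha-UAS-bla HEK 293T treated with compounds for 16 hr in 2% charcoal-stripped FBS medium.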

Chain of Luciferin 4-monooxygenase (Photinus pyralis) (P08659 whole entry, looked up): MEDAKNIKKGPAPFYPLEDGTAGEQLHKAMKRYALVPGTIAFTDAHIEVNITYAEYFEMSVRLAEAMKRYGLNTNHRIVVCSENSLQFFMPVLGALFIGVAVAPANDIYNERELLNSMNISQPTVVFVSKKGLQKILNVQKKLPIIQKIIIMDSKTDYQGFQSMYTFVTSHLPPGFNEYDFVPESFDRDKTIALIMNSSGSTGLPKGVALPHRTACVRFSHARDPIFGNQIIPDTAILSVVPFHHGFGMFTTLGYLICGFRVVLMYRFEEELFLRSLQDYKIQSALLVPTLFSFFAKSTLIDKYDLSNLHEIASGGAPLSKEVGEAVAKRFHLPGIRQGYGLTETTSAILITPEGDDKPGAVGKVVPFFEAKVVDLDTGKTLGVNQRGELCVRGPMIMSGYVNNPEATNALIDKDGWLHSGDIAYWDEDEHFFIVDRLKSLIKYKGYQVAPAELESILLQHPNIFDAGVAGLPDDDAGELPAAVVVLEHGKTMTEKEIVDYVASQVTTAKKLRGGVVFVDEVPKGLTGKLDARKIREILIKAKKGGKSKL
Chain of Retinoic acid receptor RXR-alpha (Homo sapiens) (P19793 whole entry, looked up): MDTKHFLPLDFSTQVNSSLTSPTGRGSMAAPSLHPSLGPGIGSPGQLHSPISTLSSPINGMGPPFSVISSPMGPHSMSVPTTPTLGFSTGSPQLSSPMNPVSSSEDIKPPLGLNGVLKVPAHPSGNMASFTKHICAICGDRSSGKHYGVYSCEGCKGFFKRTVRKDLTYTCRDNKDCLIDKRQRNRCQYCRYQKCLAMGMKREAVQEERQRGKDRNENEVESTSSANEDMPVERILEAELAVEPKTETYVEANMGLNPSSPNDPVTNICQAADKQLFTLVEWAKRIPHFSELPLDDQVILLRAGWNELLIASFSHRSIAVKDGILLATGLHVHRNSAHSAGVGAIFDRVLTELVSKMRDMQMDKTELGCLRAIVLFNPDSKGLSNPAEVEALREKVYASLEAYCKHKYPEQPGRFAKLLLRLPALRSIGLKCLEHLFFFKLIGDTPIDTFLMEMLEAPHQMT

N#CSCSc1nc2ccccc2s1
active: Potency [1] 4.33 µM | Potency [2] 13.7 µM | Potency [3] 43.6 µM | Potency [4] 61.1 µM | Potency [5] 17.2 µM | Potency [6] 61.1 µM | Potency [7] 61.1 µM

CC(C)c1cccc(C(C)C)c1N1C(=O)c2ccc(O)cc2C1=O
active: Potency [1] 27.3 µM | Potency [4] 61.1 µM | Potency [5] 24.3 µM
inactive: Potency [8] | Potency [9]

Clc1ccccc1CN1CCc2sccc2C1
inactive: Potency [1] | Potency [4] | Potency [6] | Potency [7]

O=C1c2c(O)ccc([N+](=O)[O-])c2C(=O)c2c([N+](=O)[O-])ccc(O)c21
active: Potency [1] 27.1 µM | Potency [2] 24.1 µM | Potency [3] 24.3 µM | Potency [10] 17.2 µM | Potency [4] 48.1 µM | Potency [5] 27.1 µM | Potency [6] 27.1 µM | Potency [9] 62.7 µM | Potency [7] 24.1 µM

O=C(Nc1ccc(Cl)cc1)Nc1ccc(Cl)c(C(F)(F)F)c1
inactive: Potency [11]
active: Potency [1] 23.7 µM | Potency [2] 7.5 µM | Potency [3] 16.9 µM | Potency [10] 12 µM | Potency [4] 29.8 µM | Potency [5] 23.7 µM | Potency [6] 11.9 µM | Potency [9] 34.7 µM

C[C@H]1O[C@@H](O[C@H]2[C@@H](O)C[C@H](O[C@H]3[C@@H](O)C[C@H](O[C@H]4CC[C@@]5(C)[C@H](CC[C@@H]6[C@@H]5C[C@@H](O)[C@]5(C)[C@@H](C7=CC(=O)OC7)CC[C@]65O)C4)O[C@@H]3C)O[C@@H]2C)C[C@H](O)[C@@H]1O
30.7 µM (active) and inactive: Potency [1]
inactive: Potency [12] | Potency [4] | Potency [5] | Potency [11]
active: Potency [2] 4.33 µM and 8.54 µM | Potency [6] 86.4 nM and 95.8 nM

Clc1cccnc1
inactive: Potency [1] | Potency [2] | Potency [3] | Potency [12] | Potency [4] | Potency [5] | Potency [6] | Potency [9] | Potency [7]

C[n+]1c2cc(N)ccc2cc2ccc(N)cc21 (tested in a mixture with another compound)
inactive: Potency [3]
active: Potency [5] 23.7 µM

Cc1cc(C)c(C=O)c(C)c1
inactive: Potency [1] | Potency [2] | Potency [3] | Potency [12] | Potency [4] | Potency [5] | Potency [6] | Potency [9] | Potency [7]

CC1CCCNC1 (stereo not drawn)
inactive: Potency [1] | Potency [2] | Potency [3] | Potency [4] | Potency [6] | Potency [9] | Potency [7]

CCN=C1C=CC(=C(c2ccc(N(CC)CC)cc2)c2ccc(N(CC)CC)cc2)c2ccccc21
active: Potency [1] 6.82 µM | Potency [2] 2.71 µM | Potency [3] 38.7 µM | Potency [4] 24.2 µM | Potency [5] 4.83 µM | Potency [6] 8.58 µM | Potency [9] 28.1 µM | Potency [7] 6.08 µM

CCC(=O)CC(C)CC (stereo not drawn)
inactive: activity, negative = cytotoxicity [1] 6.35% [at 0.349 µM] | activity change, negative = inhibition [2] 0.102% [at 0.35 µM] | viability change, negative = cytotoxic [3] 5.42% [at 0.29 µM] | activation [12] -5.51% [at 0.29 µM] | activity change, negative = cytotoxicity [4] 0.29% [at 0.349 µM] | activity, negative = inhibition [5] -2.26% [at 0.349 µM] | viability change, negative = cytotoxic [6] 2.01% [at 0.349 µM] | viability change, negative = cytotoxic [7] -0.276% [at 0.349 µM]

CCCCCCCOC(=O)c1ccc(O)cc1
active: Potency [3] 49 µM | Potency [10] 55 µM | Potency [11] 34.4 µM
inactive: Potency [1] | Potency [2] | Potency [13] | Potency [4] | Potency [5] | Potency [7]
